This is one part of a sample in which hits are shown more often than they occur.
TexasRed fluor – alters Texas Red total fluorescence, flagging assay interference. hit rate 0.29% among 280,000. Potency, µM (top dose mostly 106 µM), for the others: top-dose fluorescence change, negative = quenching. TRb/SRC2 Texas Red total fluorescence interference; active means well fitted curve in either direction with a large enough effect; inconclusive means small, poorly fitted or top-dose-only effect; further: on the % scale 0 is the no-effect control and ±100 the full control effect
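Human TRβ ligand-binding domain (0.6 uM) and Texas Red SRC2 peptide (20 nM) in Tris buffer with 1 uM T3 and 5% DMSO were incubated with pinned compound for 5 hr at ambient temperature. Total fluorescence was computed as S + 2P (555/632 nm).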
TRb SRC2 PPI – disrupts binding of human TR beta to SRC2. Potency, µM (titrated, usually from 106 µM), inactives show top-dose activity change, negative = inhibition, hits mostly inhibitors. TRbeta-SRC2 peptide binding, fluorescence polarization; receptor liganded with 1 µM T3. hit rate 0.065% among 280,000; active means well fitted inhibition curve with a large enough effect; inconclusive means small, poorly fitted or top-dose-only effect, or effect the other way;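 further: plate controls were bound peptide for no effect and peptide without receptor for full effect; nearly all actives have a fitted effect of over 50% in size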
Target sequence (P10828 whole entry, looked up): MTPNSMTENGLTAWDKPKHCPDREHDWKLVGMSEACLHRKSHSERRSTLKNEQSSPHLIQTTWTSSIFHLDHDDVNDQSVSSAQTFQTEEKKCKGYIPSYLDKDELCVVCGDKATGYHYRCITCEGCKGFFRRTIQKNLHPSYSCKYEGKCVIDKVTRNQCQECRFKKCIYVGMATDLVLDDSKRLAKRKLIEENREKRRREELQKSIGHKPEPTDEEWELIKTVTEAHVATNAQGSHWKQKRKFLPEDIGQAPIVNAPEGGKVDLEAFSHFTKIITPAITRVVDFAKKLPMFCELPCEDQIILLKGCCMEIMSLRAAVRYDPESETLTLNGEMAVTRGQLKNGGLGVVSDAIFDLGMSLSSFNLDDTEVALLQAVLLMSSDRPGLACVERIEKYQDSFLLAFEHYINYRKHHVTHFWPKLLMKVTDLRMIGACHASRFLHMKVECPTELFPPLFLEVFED
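TRb LBD 0.6 uM + Texas Red SRC2 peptide 20 nM, 1 uM T3, Tris buffer w/ 5% DMSO; compound pinned, 5 h RT; FP read ex 555/em 632; normalized to unbound and bound controls.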
ERG Ets-DNA blk – ERG Ets/DNA interaction inhibition | hit rate 0.028% among 370,000 | Potency, µM (series often up to 76.9 µM), for inactives: at the highest dose FP activity, negative = inhibition, hits mostly inhibitors | AID 624246 | fluorescence polarization, His-ERG Ets domain / labelled DNA | P11308; active means well fitted inhibition curve with a large enough effect in the polarisation, with a control signal flat; inconclusive means small, poorly fitted or top-dose-only effect, or effect the other way, or a change in a side signal; inactive means no such curve, though single readings can be large or run the other way; the % refers to the polarisation;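 further: polarization taken with two DNA probes labelled with fluorescein and Texas red; % of control where 0% means no effect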
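His-tagged ERG Ets domain (1 uM in the protein solution; 300mM KCl, 50mM Tris-HCl, 1mM EDTA, 1mM DTT, pH 7.5) received compound, then a probe mix of 5 nM fluorescein-DNA and 100nM Texas-615-DNA. Fluorescence polarization was read for both dyes.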
* = called active by the depositor; ? = inconclusive; · = no result given; [ ] = remark or other dose. Potency means the concentration at half of the fitted maximal effect.

SMILES | TexasRed fluor | TRb SRC2 PPI | ERG Ets-DNA blk
O=C(O)c1cccc(-n2cccc2/C=C2/NC(=O)N(c3ccc(Cl)cc3)C2=O)c1 | 18µM*[quencher] | ? | -16%
Cc1ccc(CCNC(=O)Cn2nc(-c3ccc(C)cc3)ccc2=O)cc1 | -4% | 6% | 13%
CCCS(=O)(=O)N1CC(=O)N(c2ccc(Cl)cc2)C(C)(C(=O)NC2CCCC2)C1 (stereo not given) | 3% | -3% | 8%
Cc1cc(C)c(NC(=O)CSc2nc3nc(C)cc(C)n3n2)c(C)c1 | 20µM*[quencher] | -9% | 123%
COc1ccc(C(=O)Nc2ccc(N3CCOCC3)c(C(F)(F)F)c2)cc1OC | 11µM*[quencher] | -6% | 6%
OCCOCCOCCOCCOCCO | 0%[201 µM] | 4%[201 µM] | ·
Cc1ccc(Cl)cc1N1CCN(C(=O)Cn2nc(C)n3c(cc4sccc43)c2=O)CC1 | 79µM*[quencher] | -9% | -7%
O=C(COc1ccccc1Cl)Nc1ccc(Cl)c(-c2nc3ccccc3o2)c1 | -2% | 3% | -6%
COCCCNc1c2c3c(cccc3[nH]c1=O)C(=O)c1ccccc1-2 | ? | ? | 7.1µM*
COc1cccc(CNC(=O)c2cc(C)nc3c2c(C)nn3-c2ccc(C)cc2)c1 | 0% | 11% | -1%
CCN(CC)c1ccc(N=Cc2cc(Br)ccc2O)cc1 | 11% | 50µM* | 31%
CCCCCCCCOC(=O)c1cc(O)c(O)c(O)c1 | -3%[201 µM] | 5%[201 µM] | ·
CN(CC(=O)NCc1ccc(F)cc1)S(=O)(=O)c1ccc2[nH]c3c(c2c1)CCCC3 | 18µM*[quencher] | -7% | 3%
CCOC(=O)c1c(C)oc2nc(C)nc(N3CCN(c4ccc(C)cc4C)CC3)c12 | 447µM*[quencher] | -11% | 1%
C/C(=N\NC(=O)c1cc2ccccc2cc1O)c1ccc2c(c1)OCO2 | 35µM*[quencher] | 23% | 8%
C=Cc1ccccc1Br | 0%[201 µM] | 0%[201 µM] | ·
COc1ccc(Cl)cc1NC(=O)CSc1nc2c(oc3ccccc32)c(=O)n1Cc1ccco1 | -24% | -2% | 1%
COc1c(O)cc2oc(-c3ccc(O)cc3)cc(=O)c2c1O | -8% | 11% | 9%
Cc1ccccc1NS(=O)(=O)c1ccc(Br)s1 | 112µM*[quencher] | -40%[53 µM] | 2%
COc1ccc(-c2cn3c(n2)sc2cc(C(=O)Nc4cccc(OC)c4)ccc23)cc1 | -17% | -3% | -6%
CCOc1ccccc1CNC(=O)c1nn(C)c2c1CS(=O)(=O)c1ccccc1-2 | 0.11µM*[quencher] | -25% | -1%
Cc1cccc(N2CCN(C(=O)C3CCN(c4ncnc5c4nc4n5CCCCC4)CC3)CC2)c1C | ? | 4% | ?
COc1ccccc1Cn1c(SCC(=O)C(C)(C)C)nc2ccccc2c1=O | -4% | 1% | 6%
CCOC(=O)OCC1OC(c2ccccc2)C=CC1OC(=O)OCC (stereo not given) | -1%[11.2 µM] | 4%[11.2 µM] | ·
Cc1ccc(Cl)cc1NC(=O)CN1C(=O)C(C)(C)c2cc(S(=O)(=O)N3CCCCC3)ccc21 | 0.0045µM*[quencher] | -20% | 0%
SMILES | TexasRed fluor | TRb SRC2 PPI | ERG Ets-DNA blk
NC(=O)Cc1ccc(Nc2nnc(-c3ccccc3)c3ccccc23)cc1 | ? | 1% | -9%
O=C(O)Cn1c(-c2cccs2)cc2cc(Cl)ccc21 | 0% | -2% | -6%
CN1CCN(C(=O)Cn2c(-c3cccs3)cc3cc(Cl)ccc32)CC1 | 112µM*[quencher] | -28% | 1%
CCCCCCCC/C=C\CCCCCCCCCCCCC | -1%[201 µM] | -3%[201 µM] | ·
NC(=O)c1ccc(-n2nnnc2SCC(=O)c2ccc(O)c(O)c2)cc1 | 50µM*[quencher] | ? | -4%
COC(=O)c1c(Cl)nn(C)c1S(=O)(=O)NC(=O)Nc1nc(OC)cc(OC)n1 | -3%[201 µM] | 0%[201 µM] | ·
O=C(c1cccc([N+](=O)[O-])c1)N1c2nc(-c3ccco3)nn2C2(CCCCC2)[C@@H]2CCCC[C@@H]21 | -3% | -2% | -8%
CCN1C(=O)c2ccccc2Sc2ccc(NC(=O)Nc3cccc([N+](=O)[O-])c3C)cc21 | 0.0005µM*[quencher] | -22% | 4%
CN(C)c1ccc(/C=C/c2ccc3ccccc3[n+]2C)cc1 | 23% | ? | ?
CC(C)C(=O)OC(=O)C(C)C | -1%[201 µM] | 5%[201 µM] | ·
CCOc1ccc(CN2CCc3nc(Nc4ccc5c(c4)OCCO5)ncc3C2)cc1 | -2% | -8% | 1%
CCOc1ccc(Nc2nnc(-n3nc(C)cc3C)c3ccccc23)cc1 | -2% | -7% | 0%
COc1ccc(OCC(=O)NCC(c2ccc(OC)cc2)N2CCOCC2)cc1 (stereo not given) | 89µM*[quencher] | -25% | 10%
COc1ccc(CN(C)c2ccc(-c3nc(-c4ccc(OC)c(OC)c4)no3)cc2[N+](=O)[O-])cc1 | -2% | 10% | -2%
COc1cccc(CNC(=O)CCNS(=O)(=O)c2ccc3c(c2)CCCC(=O)N3)c1 | -2% | -2% | 1%
Cc1nc(N=Nc2cc([N+](=O)[O-])ccc2Cl)c(COP(=O)(O)O)c(C=O)c1O | ? | 5% | ·
CC1=CC2C3CC(C=C3C)C2C1 (stereo not given) | -5%[201 µM] | 1%[201 µM] | ·
O=C(c1ccc(F)cc1)n1nc(-c2cccnc2)nc1NCc1ccccc1 | -2% | -3% | -2%
Cc1ccc(OCC(=O)NCC2(N3CCOCC3)CCCCC2)cc1C | 13µM*[quencher] | -11% | 2%
CCCCC(CC)COP(=O)(O)OCC(CC)CCCC (stereo not given) | 0%[201 µM] | 2%[201 µM] | ·
COc1cc(/C=C(\C#N)c2nc3ccccc3[nH]2)cc(Cl)c1OCc1ccccc1Cl | 2% | -10% | -1%
CCOC(=O)c1c(S(=O)(=O)NCC(=O)N2CCN(c3cccc(Cl)c3)CC2)c(C)n(C)c1C | 0.35µM*[quencher] | -23% | -2%
COc1cc2c(cc1OC)C(COc1ccccc1OC)N(C(=O)c1ccc(S(=O)(=O)N3CCCC3)cc1)CC2 (stereo not given) | 0% | -4% | -6%
C=C1CC2COC(=O)C2(Cc2ccc3ccccc3c2)C1 (stereo not given) | 3% | 5% | ·
Cc1csc(NC(=O)c2cc(C)nc3ccccc23)n1 | -3% | -13% | -3%
SMILES | TexasRed fluor | TRb SRC2 PPI | ERG Ets-DNA blk
COCCNc1ccc(-c2nc(-c3ccncc3)no2)cc1[N+](=O)[O-] | -1% | -1% | 1%
O=C(NCCc1ccc(Cl)cc1)c1ccc(CS(=O)(=O)Cc2ccccc2F)o1 | -1% | -3% | 0%
O=C(NCCc1csc(-c2ccc(F)cc2)n1)c1c(F)cccc1Cl | 0.0002µM*[quencher] | -12% | -1%
O=C(CNS(=O)(=O)c1ccc2ccccc2c1)OCC(=O)c1ccc(Br)s1 | 1% | 7% | 2%
Cc1ccc(S(=O)(=O)c2nc(S(C)(=O)=O)sc2NCc2ccccc2)cc1 | -3% | 4% | -6%
Cc1ccc(CNC(=O)c2ccc3c(c2)CCN3S(=O)(=O)c2ccc(Br)cc2)cc1 | -1% | -6% | 6%

Compound activity deposited in PubChem BioAssay by National Center for Advancing Translational Sciences (NCATS).
